The text below walks through data of PubChem BioAssay (NCATS).

Results filed as inconclusive are left out. Calls of active or inactive are those of the source. Calls come from the whole dose curve; as a rule, active = well fitted curve in the direction sought with a large enough effect; inconclusive = small, poorly fitted or top-dose-only effect, or another doubt; inactive = no such curve, though single readings can be large; an effect the other way counts as inactive or inconclusive.

The nature of assay [1]: Confirmatory screen GU Rhodamine qHTS for Zika virus inhibitors qHTS (AID 1347157). Note: potency is the fitted concentration of half-maximal effect; nearly all actives have a fitted effect of over 70% in size. A digest of the protocol: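 Unlinked NS2B/NS3, 25 nM; Rhod110 peptide, 1.5 microM; compounds, up to 114 microM. Reaction run 15 min at RT in 10 mM Tris-HCl pH 8.0, 0.01% Tween 20; kinetic fluorescence change fitted with a 4-parameter Hill model.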
On the technique in general: Quantitative high-throughput screening tests each substance at several concentrations.

Assay [2] in a line: ZIKV-mCherry secondary qHTS for Zika virus inhibitors (AID 1347158). Note: top concentration of the series differs between compounds. A digest of the protocol: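 After overnight seeding at 37 °C, Vero cells receive compound and then ZIKV-mCherry (MOI 1). Following 48-72 h infection, cells are fixed, counterstained with Hoechst, and imaged; percent infected cells is derived from an mCherry intensity cut-off of 450 RFU.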
A short description of assay [3]: Confirmatory screen NINDS Rhodamine qHTS for Zika virus inhibitors (AID 1347161). Note: potency is the fitted concentration of half-maximal effect; nearly all actives have a fitted effect of over 60% in size. A digest of the protocol:
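Rhodamine110-peptide cleavage (1.5 µM substrate) by 25 nM linked NS2B-NS3 enzyme at pH 8.0 (Tris, Tween 20), after 15 min RT preincubation with compounds; 15-min fluorescence change normalized to controls and Hill-fitted.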

The test system of assay [4] is Zika virus NS2B-NS3 protease (linked). Description: 384 well plate NINDS AMC confirmatory qHTS for Zika virus inhibitors (AID 1347163). Note: potency is the fitted concentration of half-maximal effect; nearly all actives have a fitted effect of over 50% in size. In short, it runs like this: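 Linked protease 5/30/60 nM final; cpds up to 1 mM final, ~15 min preinc. Substrate Ac-VKTGKR-AMC 30 microM final. RT, dark, 25 min; FI ex 355/em 460; normalized to no-enzyme/no-inhibitor ctrls.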
The subject of assay [5] is Zika virus NS2B-NS3 protease (linked construct). Description: 384 well plate NINDS Rhodamine confirmatory qHTS for Zika virus inhibitors (AID 1347164). Note: potency is the fitted concentration of half-maximal effect; nearly all actives have a fitted effect of over 65% in size. A digest of the protocol: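 Compounds are incubated about 15 minutes with linked protease (5, 30 or 60 nM final). Rhodamine 110-tagged Ac-LKRR substrate (10 microM final) is added and fluorescence measured after 25 minutes.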

Assay [6] is described as follows: Tertiary RLuc qRT-PCR qHTS assay for Zika virus inhibitors (AID 1347169). Note: top concentration of the series differs between compounds; nearly all actives have a fitted effect of over 55% in size. A digest of the protocol:
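Orthogonal cell-based infection assay using recombinant ZIKV-RLuc (Cambodian) in Vero cells; compound added prior to virus at MOI 1-2. Incubation lasts 48-72 hrs at 37 degrees C before live-cell Renilla substrate is added and luminescence measured.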
(In general: Real-time PCR tracks product formation cycle by cycle.)

Assay [7] has as its target Rap guanine nucleotide exchange factor 3 (Homo sapiens) (UniProt O95398). Description: Confirmatory qHTS for antagonist of cAMP-regulated guanine nucleotide exchange factor 3 (EPAC1) (AID 1645880). Note: potency is the fitted concentration of half-maximal effect; nearly all actives have a fitted effect of over 55% in size. A digest of the protocol:
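Nucleotide exchange uses 100 nM EPAC1, 250 nM RAP1B-BODIPY-GDP and 50 uM GDP, with compounds in a concentration-titration series. After 5 min at room temperature, fluorescence (480 nm ex/540 nm em) is read every 5 min for 30 min. Data are normalized to control ATA and DMSO.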

Assay [8] has the same target. Description: Confirmatory qHTS for agonist of cAMP-regulated guanine nucleotide exchange factor 3 (EPAC1) (AID 1645881).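 Note: EPAC1 catalysed release of BODIPY-GDP from Rap1B seen as fluorescence loss; nearly all actives have a fitted effect of over 75% in size.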
Assay [9] addresses Rap guanine nucleotide exchange factor 4 (Homo sapiens) (UniProt Q8WZA2). Description: Confirmatory qHTS for agonist of cAMP-regulated guanine nucleotide exchange factor 4 (EPAC2) (AID 1645884).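 Note: nucleotide exchange releases bodipy-GDP from Rap1 and this lowers its fluorescence; nearly all actives have a fitted effect of over 65% in size.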
The target is the same in assay [10]. Description: Confirmatory qHTS for antagonist of cAMP-regulated guanine nucleotide exchange factor 4 (EPAC2) (AID 1645885). Note: nearly all actives have a fitted effect of over 25% in size.
In assay [11] the target is Rap guanine nucleotide exchange factor 3 (Homo sapiens) (UniProt O95398). Description: Counterscreen qHTS for antagonist of cAMP-regulated guanine nucleotide exchange factor 3 (EPAC1) (AID 1645888).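 Note: fluorescence loss as bound BODIPY-GDP is released from Rap1B.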 A digest of the protocol:
(§1)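 Measured: fluorescence of BODIPY-GDP bound to Rap1B, which falls as exchange proceeds. Conditions include 50 uM competing GDP, 5 and 30 min reads, and a later cAMP challenge for antagonist detection.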

The target is the same in assay [12]. Description: Counterscreen qHTS for agonist of cAMP-regulated guanine nucleotide exchange factor 3 (EPAC1) (AID 1645889). Note: nearly all actives have a fitted effect of over 40% in size. In short, it runs like this:
as §1
(The purpose of a counterscreen is to sort out artefacts and off-target activity.)

Chain of Rap guanine nucleotide exchange factor 3 (Homo sapiens) (O95398 whole entry, looked up): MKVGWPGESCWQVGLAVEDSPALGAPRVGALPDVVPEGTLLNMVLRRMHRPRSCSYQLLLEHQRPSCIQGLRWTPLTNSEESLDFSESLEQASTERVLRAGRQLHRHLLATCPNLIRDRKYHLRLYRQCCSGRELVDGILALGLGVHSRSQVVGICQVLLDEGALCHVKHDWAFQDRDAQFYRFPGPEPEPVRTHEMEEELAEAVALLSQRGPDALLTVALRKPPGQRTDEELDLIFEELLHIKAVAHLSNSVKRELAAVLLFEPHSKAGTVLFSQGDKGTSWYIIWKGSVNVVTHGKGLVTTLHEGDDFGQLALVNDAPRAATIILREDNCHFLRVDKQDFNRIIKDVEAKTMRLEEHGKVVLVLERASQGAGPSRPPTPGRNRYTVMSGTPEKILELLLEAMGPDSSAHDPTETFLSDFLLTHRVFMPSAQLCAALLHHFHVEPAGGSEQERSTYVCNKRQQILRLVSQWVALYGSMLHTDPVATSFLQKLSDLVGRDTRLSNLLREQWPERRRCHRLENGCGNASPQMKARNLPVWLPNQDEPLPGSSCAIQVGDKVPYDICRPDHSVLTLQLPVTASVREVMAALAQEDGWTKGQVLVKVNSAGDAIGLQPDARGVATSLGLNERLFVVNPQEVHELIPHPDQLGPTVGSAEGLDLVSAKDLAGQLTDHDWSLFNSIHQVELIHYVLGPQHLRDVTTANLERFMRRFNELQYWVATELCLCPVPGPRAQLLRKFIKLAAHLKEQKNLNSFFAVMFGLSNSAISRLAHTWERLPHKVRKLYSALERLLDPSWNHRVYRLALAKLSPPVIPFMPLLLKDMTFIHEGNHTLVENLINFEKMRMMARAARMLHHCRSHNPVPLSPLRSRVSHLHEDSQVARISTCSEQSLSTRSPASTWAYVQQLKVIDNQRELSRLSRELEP
Chain of Rap guanine nucleotide exchange factor 4 (Homo sapiens) (Q8WZA2 whole entry, looked up): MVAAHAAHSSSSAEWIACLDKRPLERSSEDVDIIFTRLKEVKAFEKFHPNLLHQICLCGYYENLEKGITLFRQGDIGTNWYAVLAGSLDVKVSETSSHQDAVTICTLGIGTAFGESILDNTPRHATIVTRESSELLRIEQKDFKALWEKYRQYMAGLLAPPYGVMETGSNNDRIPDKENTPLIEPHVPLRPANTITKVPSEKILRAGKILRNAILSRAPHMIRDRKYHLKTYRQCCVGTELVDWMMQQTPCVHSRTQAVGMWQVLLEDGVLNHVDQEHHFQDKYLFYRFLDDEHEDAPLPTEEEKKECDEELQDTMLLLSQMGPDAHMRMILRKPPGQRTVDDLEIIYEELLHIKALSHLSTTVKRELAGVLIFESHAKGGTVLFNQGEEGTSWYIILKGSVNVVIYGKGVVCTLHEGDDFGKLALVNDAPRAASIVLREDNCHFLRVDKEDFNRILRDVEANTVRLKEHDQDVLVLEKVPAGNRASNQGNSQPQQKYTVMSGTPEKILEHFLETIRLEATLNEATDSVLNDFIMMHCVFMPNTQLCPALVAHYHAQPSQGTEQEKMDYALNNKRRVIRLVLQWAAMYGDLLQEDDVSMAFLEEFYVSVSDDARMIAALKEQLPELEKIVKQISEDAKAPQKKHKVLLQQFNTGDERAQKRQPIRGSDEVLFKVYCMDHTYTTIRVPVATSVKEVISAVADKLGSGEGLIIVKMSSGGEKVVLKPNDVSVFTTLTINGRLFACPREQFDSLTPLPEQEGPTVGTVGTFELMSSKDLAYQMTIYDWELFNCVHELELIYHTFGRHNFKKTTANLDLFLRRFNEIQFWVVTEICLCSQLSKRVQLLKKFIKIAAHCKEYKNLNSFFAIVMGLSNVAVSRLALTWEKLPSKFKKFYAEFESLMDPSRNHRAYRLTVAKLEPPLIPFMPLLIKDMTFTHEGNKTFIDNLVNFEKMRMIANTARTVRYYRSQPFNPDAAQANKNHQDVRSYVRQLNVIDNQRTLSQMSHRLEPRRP

On to `CC(C)c1ccc(NC(=O)c2ccc3c(O)c(S(=O)(=O)c4ccccc4)c(=O)[nH]c3c2)cc1`, for which the Potency in assay [1] was 17.8 µM (active); in [3], 3.98 µM (active); in assay [4], 282 µM (active); in assay [5] it was 28.2 µM (active). Further, in [2], the Potency result is “inactive”.

Consider `CC(=O)Nc1ccc(S(=O)(=O)O)c2cc(S(=O)(=O)O)c(N=Nc3ccc(N=Nc4ccc(S(=O)(=O)O)cc4)c4ccc(S(=O)(=O)O)cc34)c(O)c12`, for which the Potency in assay [1] is 6.31 µM (active); in [3] it was 2.51 µM (active); in assay [4], 22.4 µM (active); in [5], 3.98 µM (active). Also, the Potency entry in [6] was “inactive”.

Consider `COc1ccc(NS(=O)(=O)c2ccc3c(c2)[C@H]2C=CC[C@H]2[C@@H](c2ccc(C(=O)O)cc2)N3)cc1`, for which the Potency in assay [1] was 20 µM (active); in assay [3], 3.16 µM (active); in assay [4], 79.4 µM (active); in assay [5] it was 20 µM (active); in assay [7] it was 19 µM (active). Moreover, the Potency result in assay [2], in assay [6], in assay [10] and in assay [12] was “inactive” in each case. Moreover, the outcome in [8], in assay [9] and in assay [11] was inactive.
